# Inconclusive results are not listed. Activity calls are given as the source filed them. Unless noted, the limit is not given here; nearly all actives have AC50 up to about 26 µM.
# Assays:
# [1] = growth inhibition of DIPG glioma cells, dose response, cell-based, SU-DIPG-XVII, MIPE5.0, CellTiter-Glo, qHTS (AID 1347060); conditions: SU-DIPG-XVII viability, CellTiter-Glo ATP luminescence;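 also: cells exposed to compound for 48 hours before viability readout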
# [2] = growth inhibition of DIPG glioma cells, dose response, cell-based, JHH-DIPG-1, MIPE4.0, CellTiter-Glo, qHTS (AID 1347062; cut-off not given, nearly all actives have AC50 up to about 27 µM;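 also: cells exposed to compound for two days before readout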); conditions: JHH-DIPG-1 viability, CellTiter-Glo ATP luminescence
# [3] = growth inhibition of DIPG glioma cells, dose response, cell-based, SU-DIPG-IV, MIPE4.0, CellTiter-Glo, qHTS (AID 1347063; cut-off not given, nearly all actives have AC50 up to about 30 µM;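 also: compound exposure lasted 48 hours before the viability readout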); conditions: SU-DIPG-IV viability, CellTiter-Glo ATP luminescence
# [4] = viability loss in pontine glioma line – cell-based, SU-DIPG-XXV, MIPE5.0, CellTiter-Glo, qHTS, dose response (AID 1347065); conditions: CellTiter-Glo ATP luminescence;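 also: cells exposed to compound for 48 hours before ATP readout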
# [5] = JHH-DIPG-1 glioma cell viability, MIPE5.0 library, CellTiter-Glo luminescence, qHTS (AID 1347067); conditions: JHH-DIPG-1 glioma viability, CellTiter-Glo ATP luminescence;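 also: cells exposed to compound for 48 hours before readout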
# [6] = SU-DIPG-XXV glioma cell viability, MIPE5.0 library, qHTS (AID 1347068; cut-off not given, nearly all actives have IC50 up to about 30 µM;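 also: cells exposed to compound for 48 hours before viability readout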)
# [7] = sensitizers of A549 cells to miR-34 induction, primary screen, imaging, A549 dox-inducible miR-34, nuclei and caspase counts (AID 1347080;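 active = compounds whose cell count with miR-34 switched on is under 0.7 times the count with it off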); conditions: A549 miR-34 inducible, Hoechst nuclei count, 48 h
# [8] = survival rescue of mitochondrial mutant cells in low glucose, primary screen, MELAS cybrids, Rieske KO mouse fibroblasts, CellTiter-Glo (AID 1508586;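 active = mean z-score across replicates of 1.96 or higher in either the MELAS or the Rieske mutant cell line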;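 also: z relative to plate mean and SD of compound and empty wells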)
# [9] = LFS_MB_P medulloblastoma growth inhibition, cell-based, chromothripsis tumors, cisplatin or BGB combos (AID 1671449; in the data active = inhibition above about 80%;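 also: cells exposed for 96 hours; 0% = vehicle DMSO and 100% = killing by high DMSO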); conditions: LFS_MB_P medulloblastoma cells
# [10] = HDN33 neuroblastoma growth inhibition, cell-based, chromothripsis tumors, cisplatin or BGB combos (AID 1671450; in the data active = inhibition above about 80%;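 also: cells exposed to compound for four days; 0% = vehicle DMSO and 100% = cell killing by high DMSO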); conditions: HDN33 neuroblastoma cells, stronger effect = higher value
# [11] = ICB984 medulloblastoma cell growth inhibition, synergistic combos for chromothripsis tumors, cisplatin or BGB combos (AID 1671451; call rule not given here;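 also: cells exposed for 96 hours before readout; 0% = vehicle DMSO and 100% = killing by high DMSO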); conditions: ICB984 medulloblastoma cells, drug combinations, stronger effect = higher value
# [12] = HTB85 osteosarcoma cell growth inhibition, synergistic combos for chromothripsis tumors, BGB or cisplatin IC20 combos (AID 1671453; in the data active = inhibition above about 80%;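 also: cells exposed for 96 hours before readout; 0% = vehicle DMSO and 100% = high DMSO killing control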); conditions: HTB85 osteosarcoma cells, drug combinations, stronger effect = higher value
# [13] = MDA-MB-436 breast carcinoma cell growth inhibition, synergistic combos for chromothripsis tumors, BGB or cisplatin combos (AID 1671458; call rule not given here;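 also: cells exposed for 96 hours; 0% = vehicle DMSO and 100% = killing by high DMSO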); conditions: MDA-MB-436 breast carcinoma growth inhibition, drug combinations, stronger effect = higher value
# [14] = growth inhibition of BT084 medulloblastoma cells, cell-based, ICGC_MB145, cisplatin and BGB IC40 combos (AID 1671461; in the data active = inhibition above about 80%;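 also: cells exposed to drugs for 96 hours; 0% = vehicle DMSO and 100% = high DMSO full killing control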); conditions: drug combinations, stronger effect = higher value
# [15] = growth inhibition of RCMB18 medulloblastoma cells, cell-based, cisplatin and BGB IC40 combos (AID 1671462; in the data active = inhibition above about 80%;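 also: cells exposed to compound for four days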); conditions: stronger effect = higher value
compound,measurement,setting,value
CC(C)c1cnn2c(NCc3ccccc3)cc(N[C@@H](CO)[C@H](O)CO)nc12,AC50,[1],0.263 µM (active)
same,AC50,[2],0.418 µM (active)
same,AC50,[3],0.187 µM (active)
same,AC50,[4],0.235 µM (active)
same,AC50,[5],0.417 µM (active)
same,IC50,[6],0.468 µM (active)
Cc1ccc2nc(NCCN)c3ncc(C)n3c2c1,AC50,[1],8.33 µM (active)
same,AC50,[2],2.35 µM (active)
same,AC50,[3],20.9 µM (active)
same,AC50,[4],8.33 µM (active)
same,AC50,[5],13.2 µM (active)
same,fold change,"[7]; stronger effect = lower value, cell number ratio, induced over uninduced",1.09 (inactive)
same,fold change,[7]; measured here: relative caspase fold change +Dox/-Dox,0.561
same,cell count,"[7]; measured here: total cells with miR-34 induction, stronger effect = lower value",6190
same,cell count,[7]; measured here: total cells without miR-34 induction,5680
same,z-score,"[8]; MELAS cybrid survival, CellTiter-Glo 48 h, stronger effect = higher value",-0.409 (inactive)
same,z-score,"[8]; Rieske KO mouse fibroblast survival, CellTiter-Glo 72 h",-2.24
same,inhibition,"[9]; at 0.5 µM, stronger effect = higher value",11.2% (inactive)
same,inhibition,"[9]; measured here: combination with BGB IC20, at 0.005 µM",0.796%
same,inhibition,"[9]; measured here: combination with BGB IC40, at 0.005 µM",-31.1%
same,inhibition,"[9]; measured here: combination with BGB IC40, at 0.05 µM",-6.91%
same,inhibition,"[9]; measured here: combination with cisplatin, at 0.5 µM, stronger effect = higher value",74.2%
same,inhibition,"[9]; measured here: combination with cisplatin, at 5 µM, stronger effect = higher value",-17.8%
same,inhibition,"[10]; BGB combo, at 5 µM",63.5%
same,inhibition,[10]; at 0.5 µM,-5% (inactive)
same,inhibition,"[10]; cisplatin combo, at 5 µM",55.9%
same,inhibition,"[10]; measured here: with BGB IC20 combination, at 0.5 µM",-7.6%
same,inhibition,"[10]; measured here: with cisplatin IC20 combination, at 0.5 µM",2.54%
same,inhibition,"[10]; single agent, at 5 µM",57.3%
same,inhibition,"[11]; BGB IC20 combo, at 0.005 µM",10.7%
same,inhibition,"[11]; BGB IC40 combo, at 0.005 µM",-98.8%
same,inhibition,"[11]; BGB IC40 combo, at 0.05 µM",52.7%
same,inhibition,[11]; at 0.5 µM,-16% (inactive)
same,inhibition,"[11]; cisplatin combo, at 0.05 µM",50.8%
same,inhibition,"[11]; cisplatin combo, at 0.5 µM",-17.9%
same,inhibition,"[11]; cisplatin combo, at 5 µM",-22.2%
same,inhibition,"[11]; measured here: 5 uM single agent, at 5 µM",-10.1%
same,inhibition,[12]; at 0.5 µM,7.35% (inactive)
same,inhibition,"[12]; measured here: with BGB IC20, at 0.5 µM",19.2%
same,inhibition,"[12]; measured here: with BGB IC20, at 5 µM",98.1%
same,inhibition,"[12]; measured here: with cisplatin IC20, at 0.5 µM",-7.65%
same,inhibition,"[12]; measured here: with cisplatin IC20, at 5 µM",89.2%
same,inhibition,"[12]; single agent, at 5 µM",91.7%
same,inhibition,[13]; at 0.5 µM,-3.06% (inactive)
same,inhibition,"[13]; measured here: BGB combination, at 0.5 µM",-13.7%
same,inhibition,"[13]; measured here: BGB combination, at 5 µM",65.6%
same,inhibition,"[13]; measured here: cisplatin combination, at 0.5 µM",6.41%
same,inhibition,"[13]; measured here: cisplatin combination, at 5 µM",80.2%
same,inhibition,[14]; at 0.5 µM,4.08% (inactive)
same,inhibition,"[14]; cisplatin combination, at 0.5 µM",-3.36%
same,inhibition,"[14]; cisplatin combination, at 5 µM",46.6%
same,inhibition,"[14]; measured here: BGB IC40 combination 0.05 uM, at 0.05 µM",-4.49%
same,inhibition,"[14]; single agent, at 5 µM",32.4%
same,inhibition,[15]; at 0.5 µM,1.56% (inactive)
same,inhibition,"[15]; cisplatin combo, at 5 µM",76%
same,inhibition,"[15]; measured here: BGB IC40 combination, at 0.05 µM",1.88%
same,inhibition,"[15]; measured here: combination with cisplatin, at 0.5 µM",32.9%
same,inhibition,"[15]; single agent, at 5 µM",33.3%
